Measured values taken from PubChem BioAssay AID1159580 (chemical genetic matrix, 2015).
Hit rate of the full screen: of about 5,500 compounds, about 2,000 (36%) were called active. Roughly 18% stayed inconclusive and do not appear here. Cut-off read from the data, not from the text of the source: active = normalized growth mostly below about 0.91 (no sharp cut-off); inconclusive = no clear call, values can overlap the other calls; inactive = mostly above about 0.92. This is one part of the list.

Assay: chemical genetic growth profiling, strain panel (AID 1159580);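 note: tested at 20 µM; growth read once vehicle control cultures reached saturation at 30 °C; 1 = growth at the plate median or of vehicle wells; lower values mean less growth of the strain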
Conditions: S. cerevisiae deletion strains, growth OD
[1] = locus YAL013W, strain DEP1, hits give low values
[2] = locus YMR263W, strain SAP30, hits give low values
[3] = locus YPL055C, strain LGE1, hits give low values
[4] = locus YPL241C, strain CIN2, hits give low values
[5] = locus YDL101C, strain DUN1, hits give low values
[6] = locus YHR030C, strain SLT2, hits give low values

Measured: normalized growth

CC[C@H]1CN2CCc3cc(OC)c(OC)cc3[C@@H]2C[C@@H]1C[C@H]1NCCc2cc(OC)c(OC)cc21
inactive: [1] 1.01 | locus YAL040C, strain CLN3, hits give low values 0.999 | locus YCL061C, strain MRC1 (second series), hits give low values 0.995 | locus YDR363W, strain ESC2, hits give low values 0.999 | locus YER002W, strain NOP16, hits give low values 1 | locus YGR229C, strain SMI1, hits give low values 0.994 | [2] 1.01 | locus YMR307W, strain GAS1, hits give low values 1.01 | locus YNL128W, strain TEP1, hits give low values 0.999 | locus YNL175C, strain NOP13, hits give low values 1.03 | locus YNL197C, strain WHI3, hits give low values 1.02 | locus YNL224C, strain SQS1, hits give low values 1.02 | locus YOR083W, strain WHI5 (second series), hits give low values 1.02 | [3] 1.02 | [4] 1

O=C(Nc1ccccn1)c1cc(-c2ccccc2)c(C(F)(F)F)s1
active: [6] 0.816 | locus YLR113W, strain HOG1, hits give low values 0.77 | locus YPL256C, strain CLN2, hits give low values 0.806
inactive: locus YAR019C, strain CDC15, hits give low values 0.954 | locus YBL105C, strain PKC1, hits give low values 0.94 | locus YBR135W, strain CKS1, hits give low values 0.947 | locus YBR136W, strain MEC1, hits give low values 0.953 | locus YBR160W, strain CDC28, hits give low values 0.939 | locus YDL017W, strain CDC7, hits give low values 0.945 | locus YDL028C, strain MPS1, hits give low values 0.95 | [5] 0.944 | locus YDL108W, strain KIN28, hits give low values 0.962 | locus YDL132W, strain cdc53, hits give low values 0.942 | locus YDL214C, strain PRR2, hits give low values 0.897 | locus YDR052C, strain DBF4, hits give low values 0.955 | locus YDR054C, strain cdc34, hits give low values 0.947 | locus YDR226W, strain ADK1, hits give low values 0.965 | locus YDR477W, strain SNF1, hits give low values 0.969 | locus YER123W, strain YCK3, hits give low values 0.967 | locus YER133W, strain GLC7, hits give low values 0.961 | locus YFL009W, strain cdc4, hits give low values 0.955 | locus YFL029C, strain CAK1, hits give low values 0.939 | locus YFR003C, strain YPI1, hits give low values 0.95 | locus YFR019W, strain FAB1, hits give low values 0.953 | locus YFR028C, strain CDC14, hits give low values 0.959 | locus YGR040W, strain KSS1, hits give low values 0.96 | locus YGR052W, strain FMP48, hits give low values 0.971 | locus YGR092W, strain DBF2, hits give low values 0.902 | locus YHR079C, strain IRE1, hits give low values 0.877 | locus YHR082C, strain KSP1, hits give low values 0.918 | locus YHR205W, strain SCH9, hits give low values 0.836 | locus YIL147C, strain SLN1, hits give low values 0.949 | locus YJL095W, strain BCK1, hits give low values 0.916 | locus YJL128C, strain PBS2, hits give low values 0.909 | locus YJL157C, strain FAR1, hits give low values 0.948 | locus YJR016C, strain ILV3, hits give low values 0.951 | locus YJR066W, strain TOR1 (second series), hits give low values 1 | locus YJR066W, strain TOR1, hits give low values 0.897 | locus YKL048C, strain ELM1, hits give low values 0.948 | locus YKL067W, strain YNK1, hits give low values 0.928 | locus YKL101W, strain HSL1, hits give low values 0.929 | locus YKL193C, strain SDS22, hits give low values 0.929 | locus YKL203C, strain TOR2, hits give low values 1.01 | locus YLR133W, strain CKI1, hits give low values 0.941 | locus YLR403W, strain SFP1, hits give low values 0.97 | locus YML070W, strain DAK1, hits give low values 0.924 | locus YMR001C, strain CDC5, hits give low values 0.921 | locus YMR205C, strain PFK2 (second series), hits give low values 0.934 | locus YMR277W, strain FCP1, hits give low values 0.928 | locus YNL006W, strain LST8, hits give low values 0.94 | locus YNL020C, strain ARK1, hits give low values 0.931 | locus YNL161W, strain CBK1, hits give low values 0.934 | locus YNL183C, strain NPR1, hits give low values 0.887 | locus YNL207W, strain RIO2, hits give low values 0.935 | locus YNL222W, strain SSU72, hits give low values 0.941 | locus YNL307C, strain MCK1 (second series), hits give low values 0.897 | locus YOL078W, strain AVO1, hits give low values 0.934 | locus YOL136C, strain PFK27, hits give low values 0.893 | locus YOR061W, strain CKA2, hits give low values 0.95 | locus YOR119C, strain RIO1, hits give low values 0.945 | locus YOR231W, strain MKK1, hits give low values 0.876 | locus YOR329C, strain SCD5, hits give low values 0.935 | locus YPL031C, strain PHO85, hits give low values 0.954 | locus YPL153C, strain RAD53, hits give low values 0.963 | locus YPL204W, strain HRR25, hits give low values 0.945 | locus YPL209C, strain IPL1, hits give low values 0.938 | locus YPR025C, strain CCL1, hits give low values 0.942 | locus YPR106W, strain ISR1, hits give low values 0.936 | locus YPR111W, strain DBF20, hits give low values 0.975 | strain NNK1, hits give low values 0.919 | strain TSCII, hits give low values 0.938

O=C(Nc1cc(C(F)(F)F)cc(C(F)(F)F)c1)C(Sc1ccccn1)c1ccccc1 (configuration not stated)
inactive: [1] 0.998 | locus YBR229C, strain ROT2, hits give low values 0.983 | [5] 0.987 | locus YDL134C, strain PPH21, hits give low values 0.979 | locus YDR150W, strain NUM1, hits give low values 1 | locus YEL061C, strain CIN8, hits give low values 0.988 | locus YGR078C, strain PAC10, hits give low values 0.989 | [6] 0.982 | locus YHR087W, strain rtc3, hits give low values 0.973 | locus YJR043C, strain POL32, hits give low values 0.995 | locus YJR075W, strain HOC1, hits give low values 1.01 | locus YLR039C, strain RIC1, hits give low values 0.944 | locus YLR058C, strain SHM2 (second series), hits give low values 0.978 | locus YLR085C, strain ARP6, hits give low values 1.02 | locus YLR262C, strain YPT6, hits give low values 0.962 | locus YML094W, strain GIM5, hits give low values 0.953 | locus YMR219W, strain ESC1, hits give low values 0.99 | [2] 1.03 | locus YNL153C, strain GIM3, hits give low values 1.01 | locus YNL298W, strain CLA4 (second series), hits give low values 1.01 | locus YNL322C, strain KRE1, hits give low values 0.991 | locus YNR030W, strain Alg12, hits give low values 0.997 | locus YOL006C, strain TOP1, hits give low values 0.997 | [3] 1.03 | [4] 0.98 | locus YPR135W, strain CTF4, hits give low values 0.959
